# Inconclusive results are not listed. Where a call stands in place of a potency, no number is given. A number with no mark means an inactive call. Calls of active or inactive are those of the source. Unless noted, calls come from the whole dose curve; as a rule, active = well fitted curve in the direction sought with a large enough effect; inconclusive = small, poorly fitted or top-dose-only effect, or another doubt; inactive = no such curve, though single readings can be large; an effect the other way counts as inactive or inconclusive.
# Tests used:
# [1] = molecular target: Aldehyde dehydrogenase, mitochondrial (Homo sapiens) (UniProt P05091); assay: qHTS for Inhibitors of the Aldehyde Dehydrogenase Family (ALDH2) Confirmatory screens (AID 2061303; active = well fitted inhibition curve with a large enough effect; title and protocol of this record describe different tests; note: nearly all actives have a fitted effect of over 45% in size; note: potency is the fitted concentration of half-maximal effect)
# [2] = qHTS for Inhibitors of the Aldehyde Dehydrogenase Family (ALDH1A2, ALDH1A3, ALDH2, ALDH3A1) (AID 2061307); note: nearly all actives have a fitted effect of over 50% in size; for potency: test system not described further here; potency is the fitted concentration of half-maximal effect
# [3] = molecular target: Aldehyde dehydrogenase, mitochondrial (Homo sapiens) (UniProt P05091); assay: qHTS for Inhibitors of the Aldehyde Dehydrogenase Family (ALDH2) Primary screen (AID 2061308); note: nearly all actives have a fitted effect of over 55% in size; note: potency is the fitted concentration of half-maximal effect
# [4] = molecular target: Retinaldehyde dehydrogenase 3 (Homo sapiens) (UniProt P47895); assay: qHTS for Inhibitors of the Aldehyde Dehydrogenase Family (ALDH1A3) Primary screen (AID 2061315)
# [5] = molecular target: Retinaldehyde dehydrogenase 3 (Homo sapiens) (UniProt P47895); assay: qHTS for Inhibitors of the Aldehyde Dehydrogenase Family (ALDH1A3) Confirmatory screens (AID 2061311); note: nearly all actives have a fitted effect of over 60% in size; note: potency is the fitted concentration of half-maximal effect
# [6] = molecular target: Retinaldehyde dehydrogenase 3 (Homo sapiens) (UniProt P47895); assay: qHTS for Inhibitors of the Aldehyde Dehydrogenase Family (ALDH1A3) Validation screen (AID 2061312); note: nearly all actives have a fitted effect of over 45% in size
# [7] = molecular target: Retinal dehydrogenase 2 (Homo sapiens) (UniProt O94788); assay: qHTS for Inhibitors of the Aldehyde Dehydrogenase Family (ALDH1A2) Confirmation screens (AID 2061314); note: nearly all actives have a fitted effect of over 65% in size; note: potency is the fitted concentration of half-maximal effect
# [8] = molecular target: Aldehyde dehydrogenase 1A1 (Homo sapiens) (UniProt P00352); assay: qHTS for Inhibitors of the Aldehyde Dehydrogenase Family (ALDH1A1) Confirmatory screens (AID 2061316); note: nearly all actives have a fitted effect of over 65% in size; note: potency is the fitted concentration of half-maximal effect
# [9] = BET inhibitor-based combinations targeting novel dependencies in MECOM-rearranged (r) AML: HNT-34 cell line (AID 2202234); note: nearly all actives have a fitted effect of over 35% in size
# Procedure, shortened: (§1)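 Using pin-tool transfer, drugs were added in 11 doses to cells (500/well), incubated 48 hr, and assessed with CellTiter-Glo. Z-AUC is a mean-centring transformation applied separately to each screened line.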
# [10] = BET inhibitor-based combinations targeting novel dependencies in MECOM-rearranged (r) AML: AML-194 cell line (AID 2202237; note: nearly all actives have a fitted effect of over 40% in size)
# Procedure, shortened: (§2)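 Viability of cells (500 per well) is scored by luminescent CellTiter-Glo at 48 hr post-dosing. Eleven-point titrations are normalized to DMSO and empty controls and reduced to AUC values.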
# [11] = BET inhibitor-based combinations targeting novel dependencies in MECOM-rearranged (r) AML: SET-2 cell line (AID 2202231); details: SET-2 AML cells viability, CellTiter-Glo luminescence, 48 h; viability: active compounds read low, concentration not given here; note: potency is the fitted concentration of half-maximal effect; nearly all actives have a fitted effect of over 35% in size
# Procedure, shortened: as §2
# [12] = BET inhibitor-based combinations targeting novel dependencies in MECOM-rearranged (r) AML: UCSD-AML1 cell line (AID 2202235); note: series mostly up to about 46 µM; nearly all actives have a fitted effect of over 40% in size
# Procedure, shortened: as §1
smiles,measurement,setting,value
Cc1cnc(-c2ccccc2C(F)F)nc1NCc1ccc(-n2ccnn2)cc1,Potency,[1],25.1 µM (active)
same,Potency,[2],4.47 µM (active)
same,Potency,[3],inactive
same,Potency,[4],inactive
Cc1cc(N[S+](=O)([O-])c2ccc(NC(=O)Cc3ccc4nccnc4c3)cc2)no1,Potency,[1],inactive
same,Potency,[2],inactive
same,Potency,[3],inactive
same,Potency,[4],inactive
CN[C@@H]1[C@H](O[C@H]2[C@H](O[C@@H]3[C@@H](O)[C@H](O)[C@@H](N=C(N)N)[C@H](O)[C@H]3N=C(N)N)O[C@@H](C)[C@]2(O)C=O)O[C@@H](CO)[C@H](O)[C@H]1O,Potency,[1],inactive
same,Potency,[2],inactive
same,Potency,[5],inactive
same,Potency,[6],inactive
same,Potency,[7],inactive
same,Potency,[4],inactive
same,Potency,[8],inactive
same,Potency,[9],inactive
same,Potency,[10],inactive
S=C(Nc1cc(Cl)ccn1)N1CCN(c2ccc(Cl)c(Cl)c2)CC1,Potency,[1],5.62 µM (active)
same,Potency,[2],6.31 µM (active)
same,Potency,[3],3.98 µM (active)
same,Potency,[4],inactive
same,Potency,[8],4 µM (active)
CCOc1ccc(-c2nc(CSCC(=O)N3CCN(c4cccc(C(F)(F)F)c4)CC3)c(C)o2)cc1,Potency,[1],8.91 µM (active)
same,Potency,[2],7.94 µM (active)
same,Potency,[5],2 µM (active)
CC(C)N1CCc2c(sc(NC(=O)C(F)(F)F)c2-c2nc3ccccc3s2)C1,Potency,[1],11.3 µM (active)
same,Potency,[2],8.96 µM (active)
same,Potency,[3],31.6 µM (active)
same,Potency,[8],5.65 µM (active)
COc1ccccc1-c1cc(-c2ccccc2OC)c2onc(C)c2n1,Potency,[1],inactive
same,Potency,[2],inactive
same,Potency,[5],25.1 µM (active)
same,Potency,[7],inactive
O=S(=O)(Nc1cc(O)cc2cccnc12)c1ccc(Br)s1,Potency,[1],inactive
same,Potency,[2],inactive
same,Potency,[5],inactive
same,Potency,[7],0.634 µM (active)
Cc1ccc(-c2c(C(=O)CCl)n(CCCO)c3ncnc(N)c23)cc1,Potency,[1],inactive
same,Potency,[2],inactive
same,Potency,[3],inactive
same,Potency,[4],inactive
same,Potency,[8],inactive
CC(C)(C)OC(=O)N1CCN(c2ccc(NCc3ccc4c(-c5ccc(F)cc5)cc(=O)oc4c3)cc2)CC1,Potency,[1],inactive
same,Potency,[2],5.04 µM (active)
same,Potency,[3],inactive
same,Potency,[4],inactive
Cc1cc(N[S+](=O)([O-])c2cc3c(cc2Cl)NC(=O)CO3)ccc1Cl,Potency,[1],inactive
same,Potency,[2],inactive
same,Potency,[3],inactive
same,Potency,[4],inactive
same,Potency,[8],inactive
Cc1ccc(C(=O)N2CCC(CCC(=O)N3CCCCC3)CC2)cc1,Potency,[1],inactive
same,Potency,[2],inactive
same,Potency,[5],inactive
same,Potency,[7],inactive
CC1CCN(c2ccc(CNC(=O)CC3CCOCC3)cc2)CC1,Potency,[1],inactive
same,Potency,[2],inactive
same,Potency,[5],10 µM (active)
CC(C)(C)OC(=O)N1CCN(c2ccc(NCc3coc(-c4ccc(C#N)cc4)c3)cc2)CC1,Potency,[1],0.798 µM (active)
same,Potency,[2],inactive
same,Potency,[3],2 µM (active)
same,Potency,[4],inactive
same,Potency,[8],3.57 µM (active)
CC(=O)N1CCN(c2ccc(NCc3ccc(-c4cccc(Cl)c4)o3)cc2)CC1,Potency,[1],1.13 µM (active)
same,Potency,[2],1.59 µM (active)
same,Potency,[3],2.24 µM (active)
same,Potency,[8],6.34 µM (active)
N[C@@H](CC(=O)O)C(=O)Nc1ccc(Cl)cc1C(=O)c1ccc[nH]1,Potency,[1],inactive
same,Potency,[2],inactive
same,Potency,[3],inactive
same,Potency,[4],inactive
same,Potency,[8],inactive
COc1cccc(Nc2nc(C#N)nc(NC3CCCC3)n2)c1,Potency,[1],inactive
same,Potency,[2],10.1 µM (active)
same,Potency,[3],inactive
same,Potency,[4],inactive
same,Potency,[8],inactive
CNC(=O)c1cc(Oc2ccc3nc(N[C@@H]4CCCC[C@H]4O)sc3c2)ccn1,Potency,[1],inactive
same,Potency,[2],10.1 µM (active)
same,Potency,[3],inactive
same,Potency,[4],inactive
same,Potency,[11],20.9 µM (active)
same,Potency,[12],inactive
CCn1cc2nc(SCc3ccc(C)cc3)n(CCc3ccccc3)c(=O)c2n1,Potency,[1],14.1 µM (active)
same,Potency,[2],10 µM (active)
same,Potency,[5],0.447 µM (active)
same,Potency,[7],7.94 µM (active)
COc1ccc(C2Nc3ccccc3C(=O)N2Cc2ccccc2)cc1COc1cccc(Cl)c1 (stereo not drawn),Potency,[1],5.01 µM (active)
same,Potency,[2],5.65 µM (active)
same,Potency,[3],inactive
same,Potency,[4],inactive
same,Potency,[8],inactive
COc1ccc(-c2cncc(NC(=O)c3cccs3)c2)cc1OC,Potency,[1],inactive
same,Potency,[2],inactive
same,Potency,[3],inactive
same,Potency,[8],inactive
COc1ccc(C2Nc3ccccc3C(=O)N2Cc2ccc(C(C)(C)C)cc2)cc1COc1ccc(NC(C)=O)cc1 (stereo not drawn),Potency,[1],1.58 µM (active)
same,Potency,[2],3.57 µM (active)
same,Potency,[3],inactive
same,Potency,[4],inactive
FC(F)(F)c1cnc(N2CCN(C(=S)Nc3cc(Cl)ccn3)CC2)c(Cl)c1,Potency,[1],7.12 µM (active)
same,Potency,[2],5.65 µM (active)
same,Potency,[3],12.6 µM (active)
same,Potency,[4],inactive
same,Potency,[8],2.52 µM (active)
CCn1cc2nc(SCc3cccc(C)c3)n(CCc3ccccc3)c(=O)c2n1,Potency,[1],28.2 µM (active)
same,Potency,[2],3.98 µM (active)
same,Potency,[5],1.26 µM (active)
same,Potency,[7],3.24 µM (active)
COc1ccccc1-c1no[n+]([O-])c1C#N,Potency,[1],inactive
same,Potency,[2],3.18 µM (active)
same,Potency,[3],inactive
same,Potency,[4],inactive
same,Potency,[8],inactive
O=C(C1CCN(Cc2ccccc2-c2ccccc2F)CC1)N1CCC(Cc2ccccc2)CC1,Potency,[1],3.16 µM (active)
same,Potency,[2],inactive
same,Potency,[5],inactive
same,Potency,[7],inactive
Cc1cc2c(c(=O)[nH]1)OC(C(O)CC(C)C)O2 (stereo not drawn),Potency,[1],inactive
same,Potency,[2],inactive
same,Potency,[5],inactive
c1ccc(CN(Cc2ccccc2)Cc2nnc(-c3cc4ccccc4[nH]3)s2)cc1,Potency,[1],4 µM (active)
same,Potency,[2],11.2 µM (active)
same,Potency,[3],inactive
same,Potency,[4],inactive
Cc1ccc(-c2ccc(C=O)cc2)c(C)c1,Potency,[1],4.7 µM (active)
same,Potency,[2],15.8 µM (active)
same,Potency,[5],0.355 µM (active)
same,Potency,[7],12.6 µM (active)
COc1ccc(-n2ccnc(NCc3ccc(Cl)cc3)c2=O)cc1,Potency,[1],14.1 µM (active)
same,Potency,[2],inactive
same,Potency,[5],inactive
same,Potency,[7],inactive
CC(=O)Nc1sc2c(c1-c1ccc(C(F)(F)F)cc1)CCNC2,Potency,[1],inactive
same,Potency,[2],inactive
same,Potency,[3],inactive
same,Potency,[4],inactive
same,Potency,[8],inactive

# — PubChem BioAssay (NCATS)
